# Most compounds without a hit are left out; they make up all but 19% or so of the library.
# HT1080-NT tox – kills 2HG-producing HT-1080-NT fibrosarcoma cells. HT-1080-NT fibrosarcoma viability, CellTiter-Glo ATP luminescence, 48 h. Potency, µM (highest dose often 46.1 µM), for the others: top-dose activity, negative = less viability, usual class: cytotoxic. AID 686970. hit rate 1.6% among 360,000;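 also: NT is the 2HG producing partner of a matched IDH1 knockdown line; 0% = DMSO-treated cells and -100% = media-only wells without cells; nearly all actives have a fitted effect of over 55% in size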
#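 HT-1080-NT fibrosarcoma cells (2HG-overproducing), 750 cells/well in RPMI with 5% FBS, dosed after 2 h and incubated 48 h at 37C. CellTiter-Glo luminescence normalized to DMSO and no-cell wells; concentration-response curves fitted and classed.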
# KB-3-1 cytotox – kills parental KB-3-1 adenocarcinoma cells; KB-3-1 viability, CellTiter-Glo ATP luminescence, 72 h; Potency, µM (doses to about 46.1 µM), hits mostly cytotoxic; hit rate 1.4% among 400,000; AID 1347075; also: nearly all actives have a fitted effect of over 60% in size
#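 Screening of KB-3-1 cells (DMEM, 10% FBS, phenol-red free) ran from lowest to highest compound concentration; after 72 h at 37 °C viability was read luminescently and curves fitted.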
# DT40 TDP1 CPT – DT40-hTDP1 cell growth loss with CPT; chicken DT40 Tdp1-/-;hTDP1 cells + 20 nM CPT, ATP luminescence, 48 h; Potency, µM (doses to about 46.2 µM), for inactives: at the highest dose activity change, negative = growth inhibition, usual class: inhibitors; hit rate 12% among 420,000; AID 686979; also: nearly all actives have a fitted effect of over 55% in size
#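 Chicken DT40 Tdp1-/- cells complemented with human TDP1, 400 cells/well, exposed to compounds plus 20 nM camptothecin for at least 48 h at 37 C; viability read as ATP content by CellTiter-Glo luminescence.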
# KB-V1 MDR tox – KB-V1 MDR subline cytotoxicity | hit rate 3.4% among 400,000 | Potency, µM (titrated, usually from 46.1 µM), actives largely listed as cytotoxic | KB-V1 MDR cells viability, CellTiter-Glo, 72 h; also: nearly all actives have a fitted effect of over 60% in size
#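 Following 72 h at 37 degrees C with compound, KB-V1 cell viability was read by CellTiter-Glo luminescence, medium being phenol-red-free DMEM plus 10% FBS; concentration-response parameters came from normalized, curve-fitted qHTS data.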
# HT1080 IDH1KD tx – kills HT-1080 cells with IDH1 knockdown. HT-1080 IDH1 knockdown viability, ATP luminescence, 48 h. Potency, µM (series often up to 46.1 µM), for the others: top-dose activity, negative = toxicity, usual class: cytotoxic. hit rate 2% among 360,000;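 also: 0% = DMSO wells and -100% = cell-free medium wells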
#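 % activity derives from luminescence (CellTiter-Glo), normalised to DMSO and no-cell wells. HT-1080-IDH1KD cells, 750/well, had 48 h compound exposure at 37 °C.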
# TDP1 cell noCPT – qHTS for Inhibitors of human tyrosyl-DNA phosphodiesterase 1 (TDP1): qHTS in cells in absence of CPT. hit rate 15% among 420,000. AID 686978, 2013. DT40 Tdp1-/- hTDP1 cells, no CPT, ATP luminescence, 48 h. Potency, µM (top dose mostly 46.2 µM), for inactives: at the highest dose activity change, negative = growth inhibition, actives largely listed as inhibitors; also: nearly all actives have a fitted effect of over 55% in size
#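 Stably hTDP1-transfected Tdp1-null chicken DT40 cells were treated with library compounds minus camptothecin and grown for at least 48 hr at 37 °C, after which cellular ATP was quantified by luminescence.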
# Numbers without * were called inactive; i = inactive; ? = inconclusive; / = not tested or not shown; [ ] = dose if it differs, or a comment. Calls follow the shape of the dose curve; as a rule, active = well fitted curve in the direction sought with a large enough effect; inconclusive = small, poorly fitted or top-dose-only effect, or another doubt; inactive = no such curve, though single readings can be large; an effect the other way counts as inactive or inconclusive. Unless noted, % is scaled to controls: 0 for no effect and ±100 for the full control effect; potency is read from the fitted curve at half-maximal effect.
SMILES,HT1080-NT tox,KB-3-1 cytotox,DT40 TDP1 CPT,KB-V1 MDR tox,HT1080 IDH1KD tx,TDP1 cell noCPT
CC12CCC3C(CCC4CC(=O)OCC43C)C1CCC2O (stereo unspecified),0%,i,3%,?,-12%,-5%
Cn1ccc(NC(=O)CCl)n1,?,i,?,i,?,?
CC1CCCC(NC(=O)COC(=O)c2cn(C)c3ccccc23)C1C (stereo unspecified),3%,i,-26%,i,1%,-27%
Cc1noc(C)c1CC(=O)N1CCCC(N2CCN(c3ccccc3F)CC2)C1 (stereo unspecified),0%,i,-11%,?,-2%,-14%
CCOc1ccccc1N(CC(=O)NCCc1ccc(OC)cc1)S(=O)(=O)c1ccc(C)cc1,-1%,?,10µM*,?,2%,8.2µM*
CCOc1ccc2nc(NC(=O)c3cccn(Cc4ccccc4C)c3=O)sc2c1,/,i,2%,i,/,2%
COc1ccccc1CCNCc1cccc(C(F)(F)F)c1,9%,i,-3%,?,9%,-2%
COC(=O)C1=CO[C@@H](C)[C@@H]2CN(CCc3c[nH]c4ccccc34)CC[C@H]12,-4%,i,?,i,-2%,?
O=P(OC1CCCCC1)(OC1CCCCC1)C(O)c1c(Cl)cccc1Cl (stereo unspecified),-2%,?,?,18µM*,-8%,?
COc1ccc(-n2nnnc2C(CCc2ccccc2)N2CCC(n3c(=O)[nH]c4ccccc43)CC2)cc1 (stereo unspecified),16µM*,?,?,?,13µM*,23µM*
CC(C)CC(C)N (stereo unspecified),-28%,i,3%,i,1%,9%
COc1ccc(-n2c(/C=C/c3ccc4c(c3)OCO4)nc3ccccc3c2=O)cc1,-5%,?,26µM*,?,1%,15µM*
CSCC[C@H](NC(=O)[C@H](Cc1ccccc1)NC(=O)CNC(=O)CNC(=O)[C@@H](N)Cc1ccc(O)cc1)C(=O)O,/,/,0%[4.12 µM],/,/,-2%[4.12 µM]
O=C(C[N+]12CCC(CC1)C(C(O)(c1ccccc1)c1ccccc1)C2)c1ccc(Br)cc1 (stereo unspecified),-10%,i,15µM*,i,-7%,7.3µM*
O=C1NC(=O)N(Cc2ccco2)C(=O)/C1=C/c1ccc(-c2cccc([N+](=O)[O-])c2)o1,1%,i,18µM*,i,0%,?
CN(C)c1ccc(C(=O)N/N=C/C23CC[C@@H](O)CC2(O)CC[C@@H]2[C@@H]3CCC3(C)C(C4=CC(=O)OC4)CCC23O)cc1 (stereo partly specified),?,6.5µM*,9%,?,10µM*,5%
Cn1cc(C(=O)N2CCC3(CC2)OCCO3)c2c3ccccc3n(C)c2c1=O,14%,i,-13%,i,-11%,-6%
C=CCN=c1sc(C(=O)OC)cc(=O)n1CC=C,-6%,i,15µM*,i,?,-19%
O=c1[nH]c2ccccc2n1C1CCN(Cc2ccc(-c3nc4ccccc4nc3-c3ccccc3)cc2)CC1,?,?,12µM*,23µM*,?,15µM*
CCOc1cc2c(cc1OCC)-n1cccc1C(c1ccccc1F)NC2 (stereo unspecified),?,i,?,i,-21%,18µM*
C[C@@H]1CN([C@H](C)CO)C(=O)c2c(c3ccccc3n2C)-c2ccccc2CO[C@H]1CN(C)C(=O)c1cc(Cl)cc(Cl)c1,-2%,i,-24%,i,-3%,?
CN1[C@H](CC(=O)c2ccccc2)CCC[C@H]1C[C@@H](O)c1ccccc1,/,/,13%,/,/,-20%
O=C1C=CC(=O)C2C1C1(Cl)C(Cl)=C(Cl)C2(Cl)C1(Cl)Cl (stereo unspecified),-9%,i,?,i,-27%,?
Cc1ccc(-c2nc(S(=O)(=O)c3ccc(C)cc3)c(SCC(=O)Nc3ccc(F)cc3)o2)cc1,/,i,16µM*,i,/,23µM*
CC1N(C)c2cc(NC(=O)c3ccco3)c(P(=O)(Nc3ccc([N+](=O)[O-])cc3)N3CCOCC3)cc2C1(C)C (stereo unspecified),?,?,4.6µM*,i,10µM*,5.2µM*
SMILES,HT1080-NT tox,KB-3-1 cytotox,DT40 TDP1 CPT,KB-V1 MDR tox,HT1080 IDH1KD tx,TDP1 cell noCPT
CCCCn1c(-c2nonc2NC(=O)c2ccccc2Cl)nc2ccccc21,-15%,3.3µM*,10µM*,?,-4%,23µM*
COc1ccc(CN2Cc3cc(-c4ccccc4)ccc3-n3nncc3C2)cc1,1%,i,?,i,0%,?
N#Cc1cc2c(nc1SCC(=O)Nc1ccc(Cl)c(C(F)(F)F)c1)C1CCN2CC1,/,/,21µM*,/,/,12µM*
c1ccc(CCN2CCCC2)cc1,/,i,-1%,i,/,-7%
COC(=O)C1=C(c2ccc(OC(F)(F)F)cc2)C[C@@H]2CC[C@H]1N2C(=O)NCc1ccc(F)cc1,-2%,i,18µM*,i,-7%,21µM*
Cc1ccc(-n2nc(C)c3c2NC(=O)CSC3c2ccc3c(c2)OCO3)cc1 (stereo unspecified),-1%,i,-30%,?,2%[9.24 µM],?
CCOC(=O)c1sc(/N=C/c2c(O)n(-c3ccccc3)c(=O)[nH]c2=O)c(C#N)c1C,19%,?,?,12µM*,9%,?
CNC(C)C(O)c1ccc(O)cc1 (stereo unspecified),/,/,2%,/,/,3%
O=C1/C(=C\c2ccccc2)C[C@@]2(O)[C@H]3Cc4ccc(O)c5c4[C@@]2(CCN3CC2CC2)[C@H]1O5,/,/,2.1µM*,/,/,2.1µM*
O=C1NCN(c2ccccc2)C12CCN(C(c1cc3ccccc3o1)c1nnnn1C1CCCCC1)CC2 (stereo unspecified),?,?,?,i,?,?
COc1cc(C)cc2oc(=O)c(CC(=O)N3C[C@H]4C[C@@H](C3)c3cccc(=O)n3C4)c(C)c12,3%,i,14%,i,1%,10%
CC1(Cc2ccc(C(F)(F)F)nc2)C(=O)Nc2cc(-c3ccccc3Cl)ccc21 (stereo unspecified),-27%,i,16µM*,i,?,?

# Bioassay records deposited in PubChem BioAssay by National Center for Advancing Translational Sciences (NCATS).
